# In ChEMBL document CHEMBL1961873, “Compounds: GSK PKIS; Assays: Nanosyn kinase panel” (2012):
# How the values were obtained:
# [1] = target: Sphingosine kinase 1 (Homo sapiens) (UniProt Q9NYA1); settings: at 1 µM;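 note: mean SPHK1 inhibition value reported from the GSK PKIS kinase panel screen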
# [2] = target: T1, Sphingosine kinase 2 (Homo sapiens) (UniProt Q9NRA0); settings: at 0.1 µM
# T1 sequence (whole entry): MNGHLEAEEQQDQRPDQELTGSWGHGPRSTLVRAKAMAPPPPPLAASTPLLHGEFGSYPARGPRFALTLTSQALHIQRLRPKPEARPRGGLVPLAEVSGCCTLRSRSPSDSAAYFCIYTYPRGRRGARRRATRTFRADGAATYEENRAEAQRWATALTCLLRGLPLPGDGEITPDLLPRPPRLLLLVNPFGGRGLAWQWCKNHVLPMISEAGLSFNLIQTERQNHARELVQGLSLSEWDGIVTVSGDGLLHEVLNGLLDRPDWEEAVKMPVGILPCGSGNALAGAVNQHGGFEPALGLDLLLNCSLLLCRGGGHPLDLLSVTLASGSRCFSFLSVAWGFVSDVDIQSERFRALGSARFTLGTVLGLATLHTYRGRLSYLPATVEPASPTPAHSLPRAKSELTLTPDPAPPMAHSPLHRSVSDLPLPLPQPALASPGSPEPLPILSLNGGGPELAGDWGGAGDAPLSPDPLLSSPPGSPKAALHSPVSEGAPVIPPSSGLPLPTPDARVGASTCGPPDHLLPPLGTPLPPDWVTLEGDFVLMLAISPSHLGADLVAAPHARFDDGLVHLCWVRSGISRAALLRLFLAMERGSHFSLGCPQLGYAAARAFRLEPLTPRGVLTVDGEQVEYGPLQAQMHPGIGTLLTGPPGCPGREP
# [3] = target: T1, Sphingosine kinase 2 (Homo sapiens); settings: at 1 µM
# [4] = target: Casein kinase II subunit alpha (Homo sapiens) (UniProt P68400); settings: at 0.1 µM
# [5] = target: Casein kinase II subunit alpha (Homo sapiens) (UniProt P68400); settings: at 1 µM
# [6] = target: T2, Inhibitor of nuclear factor kappa-B kinase subunit alpha (Homo sapiens) (UniProt O15111); settings: at 0.1 µM
# T2 sequence (whole entry): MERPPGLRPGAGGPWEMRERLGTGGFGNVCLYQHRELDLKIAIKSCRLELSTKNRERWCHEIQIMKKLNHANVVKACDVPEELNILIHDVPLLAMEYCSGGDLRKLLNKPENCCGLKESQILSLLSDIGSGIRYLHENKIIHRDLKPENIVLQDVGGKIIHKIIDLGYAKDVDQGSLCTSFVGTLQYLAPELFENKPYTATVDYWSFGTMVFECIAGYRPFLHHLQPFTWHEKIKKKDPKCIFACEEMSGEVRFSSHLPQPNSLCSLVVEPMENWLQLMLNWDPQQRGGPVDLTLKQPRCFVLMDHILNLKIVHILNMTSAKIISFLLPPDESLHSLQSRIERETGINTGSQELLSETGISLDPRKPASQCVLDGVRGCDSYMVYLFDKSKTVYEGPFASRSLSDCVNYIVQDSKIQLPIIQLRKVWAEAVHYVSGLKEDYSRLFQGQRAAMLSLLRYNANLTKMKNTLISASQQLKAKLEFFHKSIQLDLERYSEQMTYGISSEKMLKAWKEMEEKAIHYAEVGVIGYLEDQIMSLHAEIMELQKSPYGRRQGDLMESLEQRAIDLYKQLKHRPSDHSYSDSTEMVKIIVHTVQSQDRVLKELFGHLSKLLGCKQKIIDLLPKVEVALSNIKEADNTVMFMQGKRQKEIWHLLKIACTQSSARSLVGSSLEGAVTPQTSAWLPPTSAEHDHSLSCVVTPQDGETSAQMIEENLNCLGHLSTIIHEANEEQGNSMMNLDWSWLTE
# [7] = target: T2, Inhibitor of nuclear factor kappa-B kinase subunit alpha (Homo sapiens); settings: at 1 µM
# [8] = target: T3, Inhibitor of nuclear factor kappa-B kinase subunit beta (Homo sapiens) (UniProt O14920); settings: at 0.1 µM
# T3 sequence (whole entry): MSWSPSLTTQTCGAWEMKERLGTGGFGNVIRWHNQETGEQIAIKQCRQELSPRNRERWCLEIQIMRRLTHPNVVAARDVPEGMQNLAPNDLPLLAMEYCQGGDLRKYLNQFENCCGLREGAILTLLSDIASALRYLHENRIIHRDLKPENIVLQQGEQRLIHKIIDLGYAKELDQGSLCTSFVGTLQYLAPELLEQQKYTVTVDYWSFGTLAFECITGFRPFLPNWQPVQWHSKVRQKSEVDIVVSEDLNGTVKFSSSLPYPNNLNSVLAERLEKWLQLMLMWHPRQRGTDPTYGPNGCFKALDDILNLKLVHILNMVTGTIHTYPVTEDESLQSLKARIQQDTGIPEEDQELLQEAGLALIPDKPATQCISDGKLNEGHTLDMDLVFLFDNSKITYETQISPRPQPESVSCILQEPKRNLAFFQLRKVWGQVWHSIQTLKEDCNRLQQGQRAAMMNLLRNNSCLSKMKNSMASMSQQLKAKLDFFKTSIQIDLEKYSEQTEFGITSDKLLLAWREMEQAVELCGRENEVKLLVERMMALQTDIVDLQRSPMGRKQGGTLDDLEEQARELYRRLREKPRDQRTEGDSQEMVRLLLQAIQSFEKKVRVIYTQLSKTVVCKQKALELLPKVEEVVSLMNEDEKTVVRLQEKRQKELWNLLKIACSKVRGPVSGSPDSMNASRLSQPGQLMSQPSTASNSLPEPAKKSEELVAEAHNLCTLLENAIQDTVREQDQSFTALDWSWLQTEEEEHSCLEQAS
# [9] = target: T3, Inhibitor of nuclear factor kappa-B kinase subunit beta (Homo sapiens); settings: at 1 µM
# [10] = target: T4, Inhibitor of nuclear factor kappa-B kinase subunit epsilon (Homo sapiens) (UniProt Q14164); settings: at 0.1 µM
# T4 sequence (whole entry): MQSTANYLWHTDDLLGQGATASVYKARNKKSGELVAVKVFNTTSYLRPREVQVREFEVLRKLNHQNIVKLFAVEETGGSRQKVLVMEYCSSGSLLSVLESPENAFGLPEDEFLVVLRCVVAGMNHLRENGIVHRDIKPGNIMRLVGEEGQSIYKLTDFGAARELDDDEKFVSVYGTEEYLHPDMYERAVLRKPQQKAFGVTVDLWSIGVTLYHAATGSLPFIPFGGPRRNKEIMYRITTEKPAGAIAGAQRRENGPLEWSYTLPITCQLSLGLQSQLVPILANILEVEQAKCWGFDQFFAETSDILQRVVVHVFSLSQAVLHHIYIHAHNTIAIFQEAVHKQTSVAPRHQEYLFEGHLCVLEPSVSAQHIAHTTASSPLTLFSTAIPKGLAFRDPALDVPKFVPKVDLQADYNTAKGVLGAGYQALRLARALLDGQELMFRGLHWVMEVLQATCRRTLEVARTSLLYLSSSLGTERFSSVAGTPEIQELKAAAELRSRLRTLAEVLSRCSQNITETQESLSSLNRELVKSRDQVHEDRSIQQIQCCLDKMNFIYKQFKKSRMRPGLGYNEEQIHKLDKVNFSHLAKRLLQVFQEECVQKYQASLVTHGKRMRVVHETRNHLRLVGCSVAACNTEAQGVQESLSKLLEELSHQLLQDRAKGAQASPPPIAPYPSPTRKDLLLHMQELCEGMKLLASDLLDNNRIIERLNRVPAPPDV
# [11] = target: T4, Inhibitor of nuclear factor kappa-B kinase subunit epsilon (Homo sapiens); settings: at 1 µM
# [12] = target: T5, Serine/threonine-protein kinase Nek1 (Homo sapiens) (UniProt Q96PY6); settings: at 0.1 µM
# T5 sequence (whole entry): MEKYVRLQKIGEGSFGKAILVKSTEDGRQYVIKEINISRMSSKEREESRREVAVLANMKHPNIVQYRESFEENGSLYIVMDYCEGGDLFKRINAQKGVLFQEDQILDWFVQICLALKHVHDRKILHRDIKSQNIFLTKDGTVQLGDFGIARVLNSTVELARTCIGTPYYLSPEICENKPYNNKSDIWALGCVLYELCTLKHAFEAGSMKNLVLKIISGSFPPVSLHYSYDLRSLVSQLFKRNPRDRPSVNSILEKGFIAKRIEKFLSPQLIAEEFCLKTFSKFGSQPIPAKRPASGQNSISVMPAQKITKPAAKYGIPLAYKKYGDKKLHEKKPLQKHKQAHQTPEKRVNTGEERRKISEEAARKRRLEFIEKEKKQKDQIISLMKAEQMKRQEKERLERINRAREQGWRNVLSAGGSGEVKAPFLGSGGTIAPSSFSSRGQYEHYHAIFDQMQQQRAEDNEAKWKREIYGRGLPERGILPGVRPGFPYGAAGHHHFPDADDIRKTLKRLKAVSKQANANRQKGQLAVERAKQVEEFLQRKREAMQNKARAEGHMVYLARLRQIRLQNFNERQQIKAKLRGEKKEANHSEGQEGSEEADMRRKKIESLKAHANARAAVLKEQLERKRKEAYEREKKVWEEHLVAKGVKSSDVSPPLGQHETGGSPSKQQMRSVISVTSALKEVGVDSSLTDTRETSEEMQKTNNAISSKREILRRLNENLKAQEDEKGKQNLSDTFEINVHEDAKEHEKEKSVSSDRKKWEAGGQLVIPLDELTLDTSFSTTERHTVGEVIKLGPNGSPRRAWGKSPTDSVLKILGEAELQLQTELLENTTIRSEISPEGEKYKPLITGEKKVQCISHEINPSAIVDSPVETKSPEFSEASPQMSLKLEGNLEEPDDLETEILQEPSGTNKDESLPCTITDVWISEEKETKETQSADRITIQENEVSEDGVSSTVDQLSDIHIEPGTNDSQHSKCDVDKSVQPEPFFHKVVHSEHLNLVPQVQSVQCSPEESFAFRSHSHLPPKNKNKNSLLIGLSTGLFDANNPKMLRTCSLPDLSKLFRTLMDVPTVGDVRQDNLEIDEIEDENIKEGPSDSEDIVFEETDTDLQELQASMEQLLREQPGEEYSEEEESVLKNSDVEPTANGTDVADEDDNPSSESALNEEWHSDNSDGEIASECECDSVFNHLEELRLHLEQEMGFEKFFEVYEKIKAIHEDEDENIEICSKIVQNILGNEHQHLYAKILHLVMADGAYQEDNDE
# [13] = target: T5, Serine/threonine-protein kinase Nek1 (Homo sapiens); settings: at 1 µM
# [14] = target: T6, Serine/threonine-protein kinase Nek2 (Homo sapiens) (UniProt P51955); settings: at 0.1 µM
# T6 sequence (whole entry): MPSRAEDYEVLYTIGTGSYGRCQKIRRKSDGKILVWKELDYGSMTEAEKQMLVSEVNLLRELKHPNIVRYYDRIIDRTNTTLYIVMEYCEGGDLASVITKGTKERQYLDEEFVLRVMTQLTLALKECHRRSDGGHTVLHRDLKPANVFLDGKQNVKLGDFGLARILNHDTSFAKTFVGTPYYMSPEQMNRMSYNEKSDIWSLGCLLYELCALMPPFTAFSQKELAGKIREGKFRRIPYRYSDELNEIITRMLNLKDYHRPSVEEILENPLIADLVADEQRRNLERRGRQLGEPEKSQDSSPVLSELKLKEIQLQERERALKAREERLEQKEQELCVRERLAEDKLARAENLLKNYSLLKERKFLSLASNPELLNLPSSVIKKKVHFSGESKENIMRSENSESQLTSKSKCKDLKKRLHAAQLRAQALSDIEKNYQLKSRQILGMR
# [15] = target: T6, Serine/threonine-protein kinase Nek2 (Homo sapiens); settings: at 1 µM
# [16] = target: Serine/threonine-protein kinase Nek6 (Homo sapiens) (UniProt Q9HC98); settings: at 0.1 µM
# [17] = target: Serine/threonine-protein kinase Nek6 (Homo sapiens) (UniProt Q9HC98); settings: at 1 µM
# [18] = target: Serine/threonine-protein kinase Nek7 (Homo sapiens) (UniProt Q8TDX7); settings: at 0.1 µM
# [19] = target: Serine/threonine-protein kinase Nek7 (Homo sapiens) (UniProt Q8TDX7); settings: at 1 µM
# [20] = target: T7, Serine/threonine-protein kinase Nek9 (Homo sapiens) (UniProt Q8TD19); settings: at 0.1 µM;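 note: reported value is the mean percent inhibition of NEK9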
# T7 sequence (whole entry): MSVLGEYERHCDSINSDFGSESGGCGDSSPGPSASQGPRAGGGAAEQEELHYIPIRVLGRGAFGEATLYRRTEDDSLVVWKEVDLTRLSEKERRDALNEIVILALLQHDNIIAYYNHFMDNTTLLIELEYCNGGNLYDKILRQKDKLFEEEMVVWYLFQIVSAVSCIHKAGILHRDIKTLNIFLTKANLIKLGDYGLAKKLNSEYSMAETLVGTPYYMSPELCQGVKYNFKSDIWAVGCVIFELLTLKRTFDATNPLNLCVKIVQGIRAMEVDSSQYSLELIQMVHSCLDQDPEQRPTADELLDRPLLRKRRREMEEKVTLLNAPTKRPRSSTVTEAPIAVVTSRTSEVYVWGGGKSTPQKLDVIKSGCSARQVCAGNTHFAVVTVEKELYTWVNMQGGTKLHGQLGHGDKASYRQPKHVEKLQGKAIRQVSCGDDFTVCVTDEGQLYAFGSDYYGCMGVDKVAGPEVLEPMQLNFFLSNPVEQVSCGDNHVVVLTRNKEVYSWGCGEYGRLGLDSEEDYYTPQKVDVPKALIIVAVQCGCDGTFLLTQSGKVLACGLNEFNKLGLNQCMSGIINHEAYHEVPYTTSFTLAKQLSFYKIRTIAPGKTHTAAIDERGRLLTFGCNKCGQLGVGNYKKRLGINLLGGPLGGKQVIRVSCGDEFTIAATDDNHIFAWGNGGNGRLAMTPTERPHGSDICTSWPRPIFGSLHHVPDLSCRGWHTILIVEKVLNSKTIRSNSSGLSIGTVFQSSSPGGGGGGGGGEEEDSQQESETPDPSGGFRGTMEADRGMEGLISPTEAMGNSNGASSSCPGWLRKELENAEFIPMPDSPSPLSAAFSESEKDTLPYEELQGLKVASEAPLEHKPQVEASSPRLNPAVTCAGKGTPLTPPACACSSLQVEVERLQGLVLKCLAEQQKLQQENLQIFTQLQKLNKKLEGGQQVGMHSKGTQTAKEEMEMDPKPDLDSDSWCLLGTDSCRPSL
# Chain of Serine/threonine-protein kinase Nek6 (Homo sapiens) (Q9HC98 whole entry): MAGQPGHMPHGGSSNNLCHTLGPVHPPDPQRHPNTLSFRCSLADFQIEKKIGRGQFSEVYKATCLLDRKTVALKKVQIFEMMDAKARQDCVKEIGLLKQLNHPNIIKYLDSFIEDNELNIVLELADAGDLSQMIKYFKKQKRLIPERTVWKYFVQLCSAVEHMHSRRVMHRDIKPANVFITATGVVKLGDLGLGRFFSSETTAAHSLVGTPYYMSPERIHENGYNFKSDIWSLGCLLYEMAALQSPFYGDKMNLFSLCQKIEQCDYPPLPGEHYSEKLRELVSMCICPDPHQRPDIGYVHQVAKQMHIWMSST
# Chain of Serine/threonine-protein kinase Nek7 (Homo sapiens) (Q8TDX7 whole entry, looked up): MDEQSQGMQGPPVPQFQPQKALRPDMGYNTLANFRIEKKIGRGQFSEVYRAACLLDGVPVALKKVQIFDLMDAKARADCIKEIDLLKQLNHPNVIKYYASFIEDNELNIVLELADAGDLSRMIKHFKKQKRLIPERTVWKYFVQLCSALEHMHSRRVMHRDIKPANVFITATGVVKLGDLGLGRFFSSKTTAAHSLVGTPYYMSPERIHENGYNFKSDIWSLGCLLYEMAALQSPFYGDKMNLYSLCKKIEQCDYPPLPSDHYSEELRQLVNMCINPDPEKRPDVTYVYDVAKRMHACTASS
# Chain of Casein kinase II subunit alpha (Homo sapiens) (P68400 whole entry, looked up): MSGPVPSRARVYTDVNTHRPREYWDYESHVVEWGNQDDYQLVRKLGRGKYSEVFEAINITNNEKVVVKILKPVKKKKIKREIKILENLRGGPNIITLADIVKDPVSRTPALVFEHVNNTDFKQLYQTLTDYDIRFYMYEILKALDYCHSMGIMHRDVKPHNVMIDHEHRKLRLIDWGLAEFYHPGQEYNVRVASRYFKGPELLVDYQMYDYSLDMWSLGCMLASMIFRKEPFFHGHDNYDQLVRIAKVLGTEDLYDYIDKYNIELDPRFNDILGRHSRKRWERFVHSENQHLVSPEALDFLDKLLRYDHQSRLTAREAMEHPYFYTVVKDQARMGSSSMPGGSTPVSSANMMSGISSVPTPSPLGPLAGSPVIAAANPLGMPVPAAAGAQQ
# Chain of Sphingosine kinase 1 (Homo sapiens) (Q9NYA1 whole entry): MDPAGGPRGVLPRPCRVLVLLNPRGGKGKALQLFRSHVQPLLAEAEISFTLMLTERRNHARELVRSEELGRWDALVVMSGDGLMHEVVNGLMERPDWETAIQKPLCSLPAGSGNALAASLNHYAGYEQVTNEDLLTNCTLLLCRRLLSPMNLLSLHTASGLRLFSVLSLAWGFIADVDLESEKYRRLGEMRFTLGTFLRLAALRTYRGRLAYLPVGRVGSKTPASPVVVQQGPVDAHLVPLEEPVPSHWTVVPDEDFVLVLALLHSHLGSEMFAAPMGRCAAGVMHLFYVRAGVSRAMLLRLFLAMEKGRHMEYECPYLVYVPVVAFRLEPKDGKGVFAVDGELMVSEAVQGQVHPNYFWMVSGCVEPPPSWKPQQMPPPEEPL
Compound,inhibition [1],inhibition [2],inhibition [3],inhibition [4],inhibition [5],inhibition [6],inhibition [7],inhibition [8],inhibition [9],inhibition [10],inhibition [11],inhibition [12],inhibition [13],inhibition [14],inhibition [15],inhibition [16],inhibition [17],inhibition [18],inhibition [19],inhibition [20]
NC(=O)c1sc(-n2cnc3ccccc32)cc1OCc1ccccc1Br,-0.07%,1.77%,0%,5.03%,5.76%,4.61%,7.53%,4.02%,5.66%,8.4%,6.21%,1.75%,2.24%,4.32%,3.39%,-0.26%,2.86%,3.33%,9.69%,8.49%
N#Cc1c(NC(=O)c2ccccc2F)sc2c1CCCC2,1.37%,0.4%,-1.81%,2.62%,1.09%,2.43%,5.52%,-1.19%,-1.36%,-2.08%,-0.39%,1.15%,2.83%,1.03%,3.25%,-4.29%,-1.45%,-2.18%,0.08%,-2.9%
CCS(=O)(=O)c1ccc(OC)c(Nc2ncc(-c3cccc(OC)c3)o2)c1,1.37%,0%,-2%,5.03%,29.3%,5.66%,-4.47%,3.95%,1.16%,0.74%,4.13%,0.44%,1.45%,2.73%,2.94%,-1.47%,0.87%,2.84%,2.42%,4.19%
